# Assay results: PubChem BioAssay (NCI)
# The panel holds about 79,000 compounds, 15% with a hit somewhere; the sample as a whole holds those more often. A number with no mark means an inactive call. The source made the active and inactive calls. Cut-off read from the data, not from the text of the source: active = growth inhibition above about 70%; inactive = the rest.
# Experiments:
# [1] = NCI Yeast Anticancer Drug Screen. Data for the rad50 strain (AID 155);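 note: 0% = growth of vehicle-only cultures of the same strain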; conditions: S. cerevisiae rad50 strain growth inhibition, stronger effect = higher value
# Summary of the method: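 Genetically altered yeast (DNA repair pathway); compound treatment; growth inhibition vs vehicle ctrl.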
# [2] = NCI Yeast Anticancer Drug Screen. Data for the mec2-1 strain (AID 157); conditions: S. cerevisiae mec2-1 strain, stronger effect = higher value
# Summary of the method: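 Each compound was tested on mec2-1 yeast, a strain altered in DNA damage repair or cell cycle control. Growth inhibition is reported relative to vehicle.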
# [3] = NCI Yeast Anticancer Drug Screen. Data for the sgs1 mgt1 strain (AID 161);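 note: 0% = growth of cultures given vehicle only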; conditions: S. cerevisiae sgs1 mgt1 strain, stronger effect = higher value
# Summary of the method: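 Mutant yeast exposed to compound; growth scored against vehicle-only wells.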
# [4] = NCI Yeast Anticancer Drug Screen. Data for the cln2 rad14 strain (AID 165);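 note: 0% = growth equal to vehicle treated cultures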; conditions: S. cerevisiae cln2 rad14 strain, stronger effect = higher value
# Summary of the method: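 Test compounds were added to cln2 rad14 yeast cultures; inhibition of growth was then determined by comparison with vehicle treatment.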
# [5] = NCI Yeast Anticancer Drug Screen. Data for the bub3 strain (AID 167); conditions: S. cerevisiae bub3 mutant strain, stronger effect = higher value
# Summary of the method: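 Yeast carrying a defined mutation is treated with each compound, and growth is compared with that of vehicle-exposed cells to give inhibition.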
# [6] = NCI Yeast Anticancer Drug Screen. Data for the mlh1 rad18 strain (AID 175); conditions: S. cerevisiae mlh1 rad18 strain growth inhibition, stronger effect = higher value
# Summary of the method: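 Inhibition values reflect reduced growth of mutant yeast versus vehicle-treated controls following compound exposure; the mutations affect DNA damage repair.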
# [7] = at 5.0 µM (retest, dose inferred, filed as 0.5)
# [8] = at 50.0 µM (retest, dose inferred, filed as 5.0)
SMILES,"growth inhibition [1, 7]","growth inhibition [1, 8]",growth inhibition ([1]; at 50.0 µM),"growth inhibition [2, 7]","growth inhibition [2, 8]",growth inhibition ([2]; at 50.0 µM),"growth inhibition [3, 7]","growth inhibition [3, 8]",growth inhibition ([3]; at 50.0 µM),"growth inhibition [4, 7]","growth inhibition [4, 8]",growth inhibition ([4]; at 50.0 µM),"growth inhibition [5, 7]","growth inhibition [5, 8]",growth inhibition ([5]; at 50.0 µM),"growth inhibition [6, 7]","growth inhibition [6, 8]",growth inhibition ([6]; at 50.0 µM)
O=C(O)c1cc2c(cc1CC(Cc1ccc3c(c1)CCCC3)C(=O)O)CCCC2 (configuration not stated),20%,95% (active),86.3% (active),16%,98% (active),73.3% (active),19%,98% (active),70.2% (active),9%,96% (active),74.4% (active),7%,98% (active),76.2% (active),8%,96% (active),82.5% (active)
COC(=O)C1=C(C)NC(C)=C([N+](=O)[O-])C1c1cccc(N=O)c1 (configuration not stated),22%,68%,74.2% (active),16%,98% (active),72.1% (active),27%,86% (active),89.8% (active),28%,45%,57.2%,26%,93% (active),90.2% (active),33%,97% (active),84.4% (active)
CCCCCCc1ccc(O)c(Cl)c1,0%,28%,98.8% (active),0%,15%,94% (active),-1%,15%,77.3% (active),-4%,-3%,44.1%,-5%,-8%,57.4%,0%,19%,89.6% (active)
Cc1cc([N+](=O)[O-])cc(C)c1OC(=O)Nc1c(Cl)cccc1Cl,37%,37%,31.6%,30%,45%,22.1%,46%,71% (active),55.4%,32%,36%,22.1%,24%,68%,23.1%,48%,56%,24.1%
O=C(Cc1ccccc1)NC(C(=O)c1ccccc1)c1ccccc1 (configuration not stated),36%,55%,75.5% (active),21%,40%,31.1%,36%,47%,72.2% (active),25%,26%,57%,48%,72% (active),83.2% (active),35%,53%,73.7% (active)
CSC(=Nc1ccc(Cl)cc1)N1CC=Cc2ccccc21,2%,-1%,-1.85%,-13%,12%,5.85%,-15%,23%,43.4%,9%,-4%,42.8%,49%,82% (active),81.8% (active),0%,-1%,12.3%
CCC(C)n1c(C)nc2c(N)cc(C(F)(F)F)cc21 (configuration not stated),0%,11%,74% (active),3%,30%,95.8% (active),4%,38%,93.7% (active),1%,8%,98.8% (active),-4%,9%,98% (active),0%,28%,94.5% (active)
CN1CCCC1c1cccc(Br)c1 (configuration not stated),-163%,81% (active),59%,-51%,26%,17.1%,-65%,37%,21.6%,-75%,50%,-1.05%,-69%,54%,-8.55%,-125%,50%,26.1%
CCCCCCCC(=O)/C=C/c1ccc(C)cc1,-161%,-136%,56.8%,-54%,-50%,44.1%,-69%,-65%,67.6%,-62%,-86%,30.2%,-61%,-47%,65.8%,-128%,-119%,45%
CCCC/C=C\CCCCCCCCCC1=C(O)C(=O)C=C(OC)C1=O,65%,83% (active),60.9%,64%,89% (active),69.6%,74% (active),91% (active),65.3%,40%,62%,42.5%,77% (active),86% (active),63%,71% (active),87% (active),57.7%
CC(C)C1=C2CCC3(C)C(CCC4C5C6OCC5(CCC6(C)C)CCC43C)C2(C)CC1 (configuration not stated),22%,49%,72.5% (active),6%,40%,77.5% (active),19%,69%,82.3% (active),27%,62%,83.7% (active),10%,57%,77% (active),17%,45%,65.5%
COC12C(COC(N)=O)C3=C(C(=O)C(C)=C(N)C3=O)N1CC1C2N1C(=O)/C=C/c1ccccc1 (configuration not stated),11%,72% (active),73.7% (active),13%,82% (active),70.7% (active),24%,87% (active),85.7% (active),3%,80% (active),75.7% (active),2%,66%,72.4% (active),27%,90% (active),87% (active)
C=CCOc1c(CCC)cc(CN)cc1CCC,-2%,2%,4.45%,-2%,-6%,-8.2%,5%,23%,24.6%,1%,-7%,58.5%,-3%,7%,2.55%,-1%,11%,49.8%
CCC(C)SC1SCC2C(=O)N(C)C3(CC3C)C(=O)OCC(NC(=O)c3nc4ccccc4cc3O)C(=O)NC(C)C(=O)N(C)C1C(=O)N(C)C1(CC1C)C(=O)OCC(NC(=O)c1nc3ccccc3cc1O)C(=O)NC(C)C(=O)N2C (configuration not stated),98% (active),89% (active),89.7% (active),99% (active),92% (active),91.9% (active),80% (active),93% (active),92.4% (active),79% (active),94% (active),88.7% (active),75% (active),93% (active),91.2% (active),94% (active),84% (active),89.8% (active)
O=[N+]([O-])CC(O)c1ccccc1Cl (configuration not stated),90% (active),98% (active),99.3% (active),5%,99% (active),99.7% (active),-15%,99% (active),99.5% (active),-4%,98% (active),98.7% (active),16%,98% (active),99.4% (active),30%,99% (active),99.2% (active)
COC(=O)c1ccc(C)cc1CC1Cc2cc(C)ccc2C1=O (configuration not stated),5%,54%,36.1%,-21%,56%,56.1%,-31%,68%,73.9% (active),21%,53%,71.8% (active),-34%,49%,64.2%,-12%,85% (active),70.7% (active)
O=[N+]([O-])c1ccc(NNS(=O)(=O)c2ccccc2)c([N+](=O)[O-])c1,3%,-7%,5.85%,-13%,-4%,16.3%,-3%,13%,10.3%,-33%,-17%,-18.2%,4%,13%,-2%,0%,16%,13.8%
CN(/N=C\c1ccc(Cl)cc1)C(c1ccc(Cl)cc1)N(C)/N=C/c1ccc(Cl)cc1 (configuration not stated),-1%,70% (active),29%,2%,84% (active),9.5%,-3%,94% (active),80.2% (active),3%,67%,45.5%,-2%,66%,16.6%,-3%,85% (active),30.2%
[Cl][Sn]1([Cl])[CH2]CC[CH2][Sn]([Cl])([Cl])[CH2]CC[CH2][Sn]([Cl])([Cl])[CH2]CC[CH2][Sn]([Cl])([Cl])[CH2]CC[CH2]1,-20%,57%,54.3%,-19%,63%,83.3% (active),-3%,66%,87.5% (active),-6%,47%,69.6%,-9%,66%,70.9% (active),-2%,83% (active),94% (active)
